Compounds without any hit were thinned out: in the full panel of roughly 83,000, 20% have a hit.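 Step 1: grow cells in 96-well plates. Step 2: add test compound at a single concentration. Step 3: incubate 48 h. Step 4: record percent growth.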 Unmarked numbers belong to inactive results. Activity calls are given as the source filed them. How the source made its calls: active means growth percent below 10; inactive means the rest.
system: ACHN renal; experiment: NCI-60 one-dose screen, 48 h (100 = growth as untreated, 0 = no growth, -100 = all killed); details: 10 µM unless noted

Nc1nc(N)c2c(n1)NC(c1ccc3c(c1)OCO3)CC(c1cccc(Nc3ccncc3)c1)=N2 (stereo not given) was tested. Which growth did it give?
The growth was 110%.

CCCCCCCC/C=C\CCCCCCCCOc1ccc(CC(=O)NCC[N+]2(C)CCCC2)cc1 was tested. Which growth did it give?
Its growth is 84.1%.

How did the growth turn out when Cn1cc(-c2csc(-c3cn(CCO)c4ccc(F)cc34)n2)c2cccnc21 was run?
The growth was 69.5%.

For CCOC(=O)C1=CCC(n2cc(F)c(=O)[nH]c2=O)O1 (stereo not given), which growth is on record?
The growth was 103%.

For CC1(C)CC[C@]2(CO)CC[C@]3(C)C(=CC[C@@H]4[C@@]5(C)CCNCC(C)(C)[C@@H]5CC[C@]43C)[C@@H]2C1, which growth is on record?
Its growth is 88%.

O=C(CN1C(=O)NC2NC(=O)NC21)N/N=C/c1cccc([N+](=O)[O-])c1 (stereo not given) was tested. Which growth did it give?
Its growth is 104%.

With [2H]C([2H])([2H])Oc1ccc(/C=C/C(=O)/C=C(O)/C=C/c2ccc(OC([2H])([2H])[2H])c(OC([2H])([2H])[2H])c2)cc1OC([2H])([2H])[2H] as the compound, how does the growth read?
Its growth is 40.2%.

With Cc1nn(C)c2ncnc(Nc3ccccc3Br)c12 as the compound, how does the growth read?
Its growth is 106%.

COc1cc(NC(=O)c2cncnc2Nc2ccc3c(ccn3Cc3cccc(F)c3)c2)cc(OC)c1 was tested. Which growth did it give?
The growth was 54%.

For C=C1CC[C@@H]2[C@](C)(COC(C)=O)[C@H](OC(C)=O)CC[C@@]2(C)[C@@H]1CC(Nc1ccc(S(=O)(=O)Nc2nccc(C)n2)cc1)C1=CCOC1=O (stereo not given in full), which growth is on record?
Its growth is -37.2% (active).

With Cc1nc2c(c(-c3ccccc3)n1)Cc1c(ccc3ccccc13)O2 as the compound, how does the growth read?
Its growth is 90.8%.

Which growth does the source give for CCCc1cc(CCC)n2nc(N)nc2n1 here?
Its growth is 101%.

Clc1ccc(C2=Nn3c(nnc3-c3cc(Cl)cc(Cl)c3Cl)SC2)cc1 was tested. Which growth did it give?
The growth was 58.2%.

For CCN(CC)CCN1C(=O)c2c(c(C)c3c(oc4cc(OC)ccc43)c2C)C1=O, which growth is on record?
The growth was 51%.

With O=C1c2cccnc2C(=O)c2c1c(C(=O)OCCCN1CCOCC1)c1ccccn21 as the compound, how does the growth read?
The growth was -37.3% (active).

Which growth does the source give for CCCCN(CCC#N)C(N)=O here?
The growth was 97.7%.

O=C(OCC(O)(CO)C(=O)NC12CC3CC(CC(C3)C1)C2)c1ccc(Cl)cc1 (stereo not given) was tested. Which growth did it give?
The growth was 102%.

For CC1(C)C2=C(C(=O)N1Cc1ccccc1)C(c1ccco1)N(C(=O)C1CCC1)CCN2 (stereo not given), which growth is on record?
The growth was 111%.

Which growth does the source give for CN1CC(c2ccccc2)C(C(=O)c2ccc(Br)cc2)C12C(=O)Nc1ccccc12 (stereo not given) here?
Its growth is 100%.

With Nc1ncc(-c2ccc3ncnc(N4CCc5cc(F)c(Cl)cc54)c3c2)cn1 as the compound, how does the growth read?
Its growth is 20.5%.

How did the growth turn out when CCCCCN(CCCCC)CC(O)c1c(Cl)ccc2ccccc12 (stereo not given) was run?
Its growth is 54.7%.

With CNC(=O)c1cc(Oc2ccc3nc(NC(=O)NC(C)C)sc3c2)ccn1 as the compound, how does the growth read?
Its growth is 94%.

Nc1ccc(Cl)c2c(=O)c3ccccc3[nH]c12 was tested. Which growth did it give?
The growth was 80.8%.

How did the growth turn out when CNC(=O)c1cc(Oc2cccc3nc(NC(=O)Nc4ccc(F)cc4F)ccc23)ccn1 was run?
The growth was 33.6%.

For N#Cc1c(-c2ccc(F)cc2)cc(-c2cccc(Cl)c2)[nH]c1=O, which growth is on record?
The growth was 49.4%.

— PubChem BioAssay (NCI)
